Source: PubChem BioAssay (several laboratories)
The list is not random: actives were taken first. Their share in the collection is about 3.9%.
HIF-2a inh – HIF-2a inhibition; 786-0 RCC cells HIF-2a reporter, luciferase luminescence, overnight; inhibition, % at 18.8 µM; 360,000 tested, 0.72% active; AID 624352;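 active means inhibition of the luminescence signal of 40% or more relative to plate controls, in a single-dose primary screen at 18.75 µM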
TRAIL sens C8 – caspase-8 TRAIL sensitization; NB7+C8 cells + TRAIL, ATPlite viability luminescence; inhibition (viability loss, TRAIL sensitization), % at 10 µM; 360,000 tested, 1% active; AID 624354;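 active means compounds causing at least 50% loss of cell viability in the single-dose screen, relative to plate controls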
TWEAK-Fn14 inh – inhibitors of TWEAK-Fn14 interaction signaling | TWEAK-stimulated Fn14 reporter cells, luciferase luminescence, 8 h | 360,000 tested, 2% active | inhibition, % at 10 µM | AID 1159606; in the data active means inhibition above about 50%
TROY signal inh – TROY signaling inhibition | AID 1347056 | Q293 LMP1-TROYcd NF-kB luciferase reporter, 4 h | inhibition, % at 10 µM | 360,000 tested, 0.98% active;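 active means compounds whose plate-normalised and pattern-corrected inhibition of the luciferase reporter signal at the single screening dose is 50% or more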
HSP90 refold inh – inhibitors of HSP90 luciferase refolding in rabbit reticulocyte lysate. luciferase refolding luminescence, 3 h. inhibition, % at 5.6 µM. 290,000 tested, 0.91% active. AID 1789;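 active means inhibition above the screen-wide mean plus 3 SD, computed separately per campaign, cut at about 16% in these data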;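 further: 0% = DMSO wells and 100% = 60 µM geldanamycin wells; inhibitors lower the luminescence because luciferase stays unfolded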
aSyn 5UTR inh – 5' untranslated region of α-synuclein, MLPCN primary screen; AID 1813; alpha-synuclein 5'UTR reporter, inhibitor activity; inhibition, % (tested at 7.5 µM); 300,000 tested, 0.82% active; in the data active means inhibition above about 60%;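 further: H4 neuroglioblastoma cells stably carrying SNCA 5'UTR luciferase fusion; 0% = DMSO wells and 100% = positive control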
* hit, by the source's call.

`COc1cc([C@H]2c3[nH]c4ccccc4c3C[C@H]3C(=O)N4[C@@H](c5cc(OC)c(OC)c(OC)c5)c5[nH]c6ccccc6c5C[C@H]4C(=O)N23)cc(OC)c1OC` gave HIF-2a inh 52*, TRAIL sens C8 49, TWEAK-Fn14 inh -5, TROY signal inh 8, HSP90 refold inh 2 and aSyn 5UTR inh 33.
Screening CC(=O)NNc1ncnc2c1cnn2-c1ccc(C)cc1 returned HIF-2a inh -85, TRAIL sens C8 -15, TWEAK-Fn14 inh 30, TROY signal inh 14, HSP90 refold inh -2 and aSyn 5UTR inh -33.
`COc1ccc(C(NC(=O)c2cccnc2)c2cc(Cl)c3cccnc3c2O)cc1OC` (configuration not stated) gave HIF-2a inh 10, TRAIL sens C8 6, TWEAK-Fn14 inh 15, TROY signal inh 17, HSP90 refold inh -1 and aSyn 5UTR inh 76*.
`CCOC(=O)N1CCC(N2C(=O)c3ccccc3C2Nc2cc(OC)c(OC)c(OC)c2)CC1` (configuration not stated) gave HIF-2a inh 5, TRAIL sens C8 -34, TWEAK-Fn14 inh -2, TROY signal inh 9, HSP90 refold inh -5 and aSyn 5UTR inh -12.
`O=C(c1n[nH]c(=O)c2ccccc12)N1CCOCC1` gave HIF-2a inh 7, TRAIL sens C8 -2, TWEAK-Fn14 inh 57*, HSP90 refold inh 0 and aSyn 5UTR inh 26.
`CCNC(=O)C1(C)CCN(Cc2cccc(C(F)(F)F)c2)C1` (configuration not stated) gave HIF-2a inh 6, TRAIL sens C8 6, TWEAK-Fn14 inh 4 and TROY signal inh 12.
Screening COc1ccccc1C(=O)Nc1ccccc1SC(=O)c1ccccc1OC returned HIF-2a inh -98, TRAIL sens C8 36, TWEAK-Fn14 inh 47, TROY signal inh 50*, HSP90 refold inh 1 and aSyn 5UTR inh -112.
`Cn1c(SSc2ccc(-c3cccnc3)n2C)ccc1-c1cccnc1` gave HIF-2a inh 34, TRAIL sens C8 8, TWEAK-Fn14 inh 69* and TROY signal inh 49.
For CC(=O)Oc1ccc(-c2cccc(C(=O)OCC(=O)Nc3ccccc3Oc3ccccc3)c2)cc1 the results were HIF-2a inh -2, TRAIL sens C8 12, TWEAK-Fn14 inh 19, TROY signal inh -6, HSP90 refold inh -6 and aSyn 5UTR inh 13.
For CCCCOC(=O)c1ccc(NC(=S)N2CCN(c3ncc4c(=O)c(C(=O)O)cn(CC)c4n3)CC2)cc1 the results were HIF-2a inh 14, TRAIL sens C8 34, TWEAK-Fn14 inh 63*, TROY signal inh 27, HSP90 refold inh -4 and aSyn 5UTR inh 12.
Screening N/C(=N\OC(=O)c1ccc2c(c1)OCO2)c1cccc(Br)c1 returned HIF-2a inh -299, TRAIL sens C8 0, TWEAK-Fn14 inh -19, TROY signal inh -14, HSP90 refold inh -4 and aSyn 5UTR inh -146.
`O=C(NCc1ccco1)c1cnn2c(C(F)F)cc(-c3ccccc3)nc12` gave HIF-2a inh 10, TRAIL sens C8 24, TWEAK-Fn14 inh -41, TROY signal inh 22, HSP90 refold inh 3 and aSyn 5UTR inh 37.
Cc1cccc(NS(=O)(=O)c2ccc3[nH]c(=O)cc(C(=O)OC(C)C(=O)Nc4ccc([N+](=O)[O-])cc4)c3c2)c1 (configuration not stated) was read as HIF-2a inh 21, TRAIL sens C8 0, TWEAK-Fn14 inh -8, TROY signal inh 51*, HSP90 refold inh 2 and aSyn 5UTR inh 14.
Fc1cccc(-c2cc3nc4c(c(NCc5ccco5)n3n2)CCCC4)c1 was read as HIF-2a inh -286, TRAIL sens C8 50, TWEAK-Fn14 inh 44, TROY signal inh -17, HSP90 refold inh -2 and aSyn 5UTR inh -59.
Screening C=CCc1ccccc1OCC(=O)N/N=C/c1ccc(OC(C)=O)cc1OC(C)=O returned HIF-2a inh -13, TRAIL sens C8 50*, TWEAK-Fn14 inh -12, TROY signal inh -46, HSP90 refold inh -7 and aSyn 5UTR inh 41.
C[C@H](CO)N1C[C@H](C)[C@@H](CN(C)S(=O)(=O)c2ccccc2)Oc2ccc(NC(=O)Nc3ccc(C(F)(F)F)cc3)cc2C1=O was read as HIF-2a inh -10, TRAIL sens C8 23, TWEAK-Fn14 inh 61* and TROY signal inh 36.
COc1ccc(Nc2c(CCc3ccccc3)nc3nc(C)cc(C)n23)cc1 was read as HIF-2a inh -44, TRAIL sens C8 1, TWEAK-Fn14 inh 1 and TROY signal inh -29.
For CCNC(=O)CC1C(=O)N(C)C(=S)N1NC(=O)c1ccc(Cl)cc1 (configuration not stated) the results were HIF-2a inh 9, TRAIL sens C8 -4, TWEAK-Fn14 inh 24, TROY signal inh 18, HSP90 refold inh -3 and aSyn 5UTR inh 6.
For CCOC(=O)N1CCN(c2ccc(S(=O)(=O)N(Cc3ccccc3)Cc3ccccc3)cn2)CC1 the results were HIF-2a inh -40, TRAIL sens C8 22, TWEAK-Fn14 inh 42, TROY signal inh 62*, HSP90 refold inh 0 and aSyn 5UTR inh -5.
`COc1cccc(CN(C)C(=O)C2CCCN(C(=O)c3ccc(Cl)cc3)C2)c1` (configuration not stated) gave HIF-2a inh 9, TRAIL sens C8 -18, TWEAK-Fn14 inh 6 and TROY signal inh -11.
For O=C(Nc1cccc(Cl)c1Cl)c1csc([C@H]2C[C@H](O)[C@@H](CO)O2)n1 the results were HIF-2a inh -243, TRAIL sens C8 2, TWEAK-Fn14 inh -3 and TROY signal inh -56.
`CC(O)(c1cccnc1)c1nc(-c2ccc3ccccc3c2)cs1` (configuration not stated) gave HIF-2a inh -268, TRAIL sens C8 25, TWEAK-Fn14 inh 22 and TROY signal inh -19.
`CCCNc1nc(=S)n(-c2ccccc2)c(C)c1C(C)=O` gave HIF-2a inh 19, TRAIL sens C8 -2, TWEAK-Fn14 inh -22, TROY signal inh -1, HSP90 refold inh -3 and aSyn 5UTR inh 8.
Screening Cc1ccc(NNC(=O)C(O)(c2cccc(C(F)(F)F)c2)c2cccc(C(F)(F)F)c2)cc1 returned HIF-2a inh 6, TRAIL sens C8 25, TWEAK-Fn14 inh 22, TROY signal inh 43, HSP90 refold inh 1 and aSyn 5UTR inh 6.
Screening COc1ccc(-c2nnc(N(C)C(=O)c3ccno3)s2)cc1 returned HIF-2a inh -178, TRAIL sens C8 29, TWEAK-Fn14 inh 50*, HSP90 refold inh 4 and aSyn 5UTR inh -138.
Screening COc1ccc(CC(NC(C)=O)C(=O)NC2CCN(S(=O)(=O)c3ccccc3)CC2)c(OC)c1 (configuration not stated) returned HIF-2a inh 5, TRAIL sens C8 6, TWEAK-Fn14 inh 13, TROY signal inh -6, HSP90 refold inh 17* and aSyn 5UTR inh 35.
For O=C(Nc1nc2c(s1)CCCC2)C1COc2ccccc2O1 (configuration not stated) the results were HIF-2a inh -44, TRAIL sens C8 34, TWEAK-Fn14 inh 82*, TROY signal inh 71*, HSP90 refold inh 51* and aSyn 5UTR inh 44.
